# Reference: PubChem BioAssay AID652068 (The Scripps Research Institute Molecular Screening Center, 2013)
# Where “and” joins values, the source holds several entries; their conditions need not be identical. Identical values can stand only once. The whole screen tested about 4,300 compounds, of which about 4,000 (93%) were called active. So high a share suggests a set chosen from earlier hits. Only a sample is shown. A number with no mark means an inactive call.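 How the source made its calls: active means inhibition above its plate's cutoff, the mean test-well inhibition plus 3 SD (cut at about 4.8% in these data); inactive means the rest.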
# Assay: DNA CAG/GTC dye complex inhibitors – biochemical, fluorescence, TO-PRO-1 dye, d(CAG) DNA oligo, counter-screen for rCAG RNA repeat binder project (AID 652068);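 further: 0% = DNA dye mix with DMSO and 100% = 100 µM mitoxantrone; hits displace the dye from DNA and so lower well fluorescence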
# Settings: d(CAG) DNA oligo TO-PRO-1 dye displacement, at 3 µM, active compounds read high
row,Structure (SMILES),inhibition
1,COc1ccc(Br)cc1/C=N/Nc1ccc(S(=O)(=O)Nc2ccccc2C(=O)O)cc1[N+](=O)[O-],71.3% (active)
2,O=[N+]([O-])c1cc(Cl)cc(/C=N/NC(=S)Nc2cc(S(=O)(=O)N3CCOCC3)ccc2Cl)c1O,84.8% (active)
3,O=C1/C(=C/c2ccc(F)cc2)SC(=S)N1NS(=O)(=O)c1ccccc1,11.9% (active)
4,Cc1ccc(Nc2nc(CSc3nnnn3-c3ccccc3)cc(=O)[nH]2)cc1,16.6% (active)
5,CC(=O)Nc1ccc(-c2csc(NC(=O)Nc3ccccc3)n2)cc1,22.8% (active)
6,Cc1ccc(-n2c(SCC(=O)Nc3ccc(S(=O)(=O)Nc4nccs4)cc3)nnc2-c2ccccn2)cc1,23.8% (active)
7,Cc1ccc2cc(/C=N/Nc3ccc(C(=O)O)cc3)c(Cl)nc2c1,12% (active)
8,Cc1ccc(S(=O)(=O)NCCC(c2ccccc2)c2ccccc2)cc1C(=O)O,5.44% (active)
9,N#Cc1c(NC(=O)C2CC(Cl)=CCC2C(=O)O)sc2c1CCCCC2 (stereo not drawn),9.19% (active)
10,Cc1ccc(OCCC(=O)Nc2ccc(S(=O)(=O)Nc3nccs3)cc2)cc1,14.7% (active)
11,CCOC(=O)c1cc2cc(-c3c(C(=O)OCC)oc4cc(O)cc(O)c4c3=O)ccc2o1,10.2% (active)
12,COc1ccc(C(N)c2csc(NC(=O)Nc3cccc(C(F)(F)F)c3)n2)cc1 (stereo not drawn),10.1% (active)
13,Oc1c(Cl)cc(Cl)c(Cl)c1Cc1c(O)c(Cl)cc(Cl)c1Cl,76.5% (active)
14,O=[N+]([O-])c1cc(Br)c(O)c(/C=N/Nc2nc3ccccc3s2)c1,83.5% (active)
15,O=C(Nc1nc(-c2ccco2)c(-c2ccco2)s1)c1ccco1,16.6% (active)
16,CC(=O)Nc1ccc(S(=O)(=O)N(CCc2ccccc2)CC(=O)N/N=C/c2ccc(C(=O)O)cc2)cc1,5.27% (active)
17,Cc1ccc(-c2csc(C(C#N)=C(O)CN3CCN(C(=O)c4ccco4)CC3)n2)cc1,18.7% (active)
18,COC(=O)c1c(NC(=O)C2CC(C)=C(C)CC2C(=O)O)sc2c1CCCCC2 (stereo not drawn),20.6% (active)
19,COc1ccc(S(=O)(=O)/N=C2\C=C(NS(=O)(=O)c3ccccc3)C(=O)c3ccccc32)cc1,56.1% (active)
20,O=C(O)c1ccc(N/N=C/c2cn(-c3ccccc3)nc2-c2cccs2)cc1,23% (active)
21,CCc1nnc(NS(=O)(=O)c2ccc(N=Cc3c(C)[nH]n(-c4ccc(C)cc4)c3=O)cc2)s1,32.2% (active)
22,O=C(N/N=C/c1c(Cl)[nH]c2ccccc12)c1sc2ccccc2c1Cl,17.5% (active)
23,Cc1ccc(Cn2c(SCC(=O)N/N=C/c3ccccc3OCC(=O)O)nc3ccccc32)cc1,23% (active)
24,O=C(CCc1ccccc1Cl)Nc1ccc(S(=O)(=O)Nc2nccs2)cc1,10.9% (active)
25,CN(C)S(=O)(=O)c1cccc(-c2nn(-c3ccccc3)cc2/C=C2\SC(=S)N(CC(=O)O)C2=O)c1,55.3% (active)
26,O=C1Oc2ccccc2C(=O)/C1=C/c1ccccc1O,10.7% (active)
27,O=C(N/N=C/c1cccnc1)c1cc2ccccc2cc1O,4.9% (active)

row,Structure (SMILES),inhibition
1,CCOc1cc(C)ccc1OCc1nnc(SCC(=O)Nc2cccc(C(=O)O)c2)n1-c1ccccc1,11.8% (active)
2,C=C1c2c(Cl)ccc(O)c2C(O)=C2C(=O)[C@]3(O)C(O)=C(C(N)=O)C(=O)[C@@H](N(C)C)[C@@H]3[C@@H](O)C12 (stereo partly drawn),38% (active)
3,Cc1ccccc1-c1ccc2c(c1)O[C@@H](CN(C)Cc1ccc(C(=O)O)cc1)[C@@H](C)CN([C@H](C)CO)S2(=O)=O,21.1% (active)
4,CN(C(=O)COC(=O)c1cc(-c2ccco2)nc2ccccc12)C1CCS(=O)(=O)C1 (stereo not drawn),13.2% (active)
5,Cc1ccc(-n2c(SCC(=O)Nc3ccc(S(=O)(=O)Nc4nccs4)cc3)nnc2-c2cccnc2)cc1,24.7% (active)
6,Cc1ccc(C(=O)/C=C/Nc2ccc(S(=O)(=O)Nc3onc(C)c3C)cc2)cc1,16.3% (active)
7,CC(Oc1ccc2ccccc2c1)C(=O)NNC(=S)NC(=O)c1ccco1 (stereo not drawn),11.8% (active)
8,Cc1oc2c(F)c(F)c(F)c(F)c2c1S(=O)(=O)Nc1cccc(C(F)(F)F)c1,13.1% (active)
9,O=c1ccc2c(-c3ccccc3S(=O)(=O)O)c3ccc(O)c(O)c3oc-2c1O,69.2% (active)
10,CCOC(=O)C1Nc2ccc(C(F)(F)F)cc2C2C=CCC12 (stereo not drawn),9.84% (active)
11,CCc1ccc(OC(C)C(=O)Nc2ccc(S(=O)(=O)Nc3cc(C)on3)cc2)cc1 (stereo not drawn),5.12% (active)
12,Cc1ccc(S(=O)(=O)N2[C@@H](c3ccc(Br)cc3)C(C(=O)O)=C[C@H]2CC2CCCC2)cc1,34.4% (active)
13,CC(=O)N(c1ccc2oc(=O)sc2c1)S(=O)(=O)c1ccc(C)cc1,3.88%
14,Cc1noc(NS(=O)(=O)c2ccc(NC(=O)c3oc4ccc(F)cc4c3C)cc2)c1C,25.4% (active)
15,C=CCSc1nsc(NC(=O)Nc2cccc(C(C)=O)c2)n1,16.3% (active)
16,COc1ccc(OC)c(NC(=O)CSc2nc(-c3ccccc3)cc(=O)[nH]2)c1,5.74% (active)
17,CCN1C(=O)/C(=C2/Sc3ccccc3N2CCCS(=O)(=O)O)SC1=S,7.23% (active) and 13.9% (active)
18,O=C(Nc1ccc(S(=O)(=O)Nc2nccs2)cc1)c1cc(-c2ccncc2)nc2ccccc12,29.6% (active)
19,CC1CCCCN1S(=O)(=O)c1ccc(C(=O)Nc2nnc(-c3cccs3)o2)cc1 (stereo not drawn),14.2% (active)
20,O=C(O)CC/C(=C\c1cc2c(cc1Br)OCO2)c1nc2ccccc2s1,13.3% (active)
21,Cc1cc(C)c2nc(-c3cccnc3)cc(C(=O)Nc3ccc(S(=O)(=O)Nc4onc(C)c4C)cc3)c2c1,58.6% (active)
22,Cc1ccc(N=C2NC(=O)/C(=C/C=C/c3ccco3)S2)cc1C,23.8% (active)
23,Cc1ccccc1OCC(=O)Nc1nnc(S(=O)(=O)N2CCCC2)s1,10.8% (active)
24,COc1ccc(NS(=O)(=O)c2cc(C(=O)Nc3ccccc3C(=O)O)ccc2C)cc1,18.6% (active)
25,Cc1ccc(-c2nn(-c3ccccc3)cc2/C=C2\SC(=S)N(CCCCCC(=O)O)C2=O)o1,28.4% (active)
26,CCOc1ccc(-n2c(O)c(/C=N/Nc3nnc(C)c(=O)[nH]3)c3ccccc3c2=O)cc1,22.9% (active)
